PubChem BioAssay AID2073 (Sanford-Burnham Center for Chemical Genomics, 2009)
In all, about 290,000 compounds went through this assay and about 570 (0.2%) were called active. Another 1% or so got no clear call; they are omitted. No stated cut-off is given here; in the data, active means inhibition mostly above about 51% (no sharp cut-off); inconclusive means no clear call, values can overlap the other calls; inactive means mostly below about 53%. Many of the other results were omitted from the sample, so actives are more common in it than they were.

Target: Voltage-dependent N-type calcium channel subunit alpha-1B (Homo sapiens) (UniProt Q00975)
Sequence (Q00975 whole entry, looked up): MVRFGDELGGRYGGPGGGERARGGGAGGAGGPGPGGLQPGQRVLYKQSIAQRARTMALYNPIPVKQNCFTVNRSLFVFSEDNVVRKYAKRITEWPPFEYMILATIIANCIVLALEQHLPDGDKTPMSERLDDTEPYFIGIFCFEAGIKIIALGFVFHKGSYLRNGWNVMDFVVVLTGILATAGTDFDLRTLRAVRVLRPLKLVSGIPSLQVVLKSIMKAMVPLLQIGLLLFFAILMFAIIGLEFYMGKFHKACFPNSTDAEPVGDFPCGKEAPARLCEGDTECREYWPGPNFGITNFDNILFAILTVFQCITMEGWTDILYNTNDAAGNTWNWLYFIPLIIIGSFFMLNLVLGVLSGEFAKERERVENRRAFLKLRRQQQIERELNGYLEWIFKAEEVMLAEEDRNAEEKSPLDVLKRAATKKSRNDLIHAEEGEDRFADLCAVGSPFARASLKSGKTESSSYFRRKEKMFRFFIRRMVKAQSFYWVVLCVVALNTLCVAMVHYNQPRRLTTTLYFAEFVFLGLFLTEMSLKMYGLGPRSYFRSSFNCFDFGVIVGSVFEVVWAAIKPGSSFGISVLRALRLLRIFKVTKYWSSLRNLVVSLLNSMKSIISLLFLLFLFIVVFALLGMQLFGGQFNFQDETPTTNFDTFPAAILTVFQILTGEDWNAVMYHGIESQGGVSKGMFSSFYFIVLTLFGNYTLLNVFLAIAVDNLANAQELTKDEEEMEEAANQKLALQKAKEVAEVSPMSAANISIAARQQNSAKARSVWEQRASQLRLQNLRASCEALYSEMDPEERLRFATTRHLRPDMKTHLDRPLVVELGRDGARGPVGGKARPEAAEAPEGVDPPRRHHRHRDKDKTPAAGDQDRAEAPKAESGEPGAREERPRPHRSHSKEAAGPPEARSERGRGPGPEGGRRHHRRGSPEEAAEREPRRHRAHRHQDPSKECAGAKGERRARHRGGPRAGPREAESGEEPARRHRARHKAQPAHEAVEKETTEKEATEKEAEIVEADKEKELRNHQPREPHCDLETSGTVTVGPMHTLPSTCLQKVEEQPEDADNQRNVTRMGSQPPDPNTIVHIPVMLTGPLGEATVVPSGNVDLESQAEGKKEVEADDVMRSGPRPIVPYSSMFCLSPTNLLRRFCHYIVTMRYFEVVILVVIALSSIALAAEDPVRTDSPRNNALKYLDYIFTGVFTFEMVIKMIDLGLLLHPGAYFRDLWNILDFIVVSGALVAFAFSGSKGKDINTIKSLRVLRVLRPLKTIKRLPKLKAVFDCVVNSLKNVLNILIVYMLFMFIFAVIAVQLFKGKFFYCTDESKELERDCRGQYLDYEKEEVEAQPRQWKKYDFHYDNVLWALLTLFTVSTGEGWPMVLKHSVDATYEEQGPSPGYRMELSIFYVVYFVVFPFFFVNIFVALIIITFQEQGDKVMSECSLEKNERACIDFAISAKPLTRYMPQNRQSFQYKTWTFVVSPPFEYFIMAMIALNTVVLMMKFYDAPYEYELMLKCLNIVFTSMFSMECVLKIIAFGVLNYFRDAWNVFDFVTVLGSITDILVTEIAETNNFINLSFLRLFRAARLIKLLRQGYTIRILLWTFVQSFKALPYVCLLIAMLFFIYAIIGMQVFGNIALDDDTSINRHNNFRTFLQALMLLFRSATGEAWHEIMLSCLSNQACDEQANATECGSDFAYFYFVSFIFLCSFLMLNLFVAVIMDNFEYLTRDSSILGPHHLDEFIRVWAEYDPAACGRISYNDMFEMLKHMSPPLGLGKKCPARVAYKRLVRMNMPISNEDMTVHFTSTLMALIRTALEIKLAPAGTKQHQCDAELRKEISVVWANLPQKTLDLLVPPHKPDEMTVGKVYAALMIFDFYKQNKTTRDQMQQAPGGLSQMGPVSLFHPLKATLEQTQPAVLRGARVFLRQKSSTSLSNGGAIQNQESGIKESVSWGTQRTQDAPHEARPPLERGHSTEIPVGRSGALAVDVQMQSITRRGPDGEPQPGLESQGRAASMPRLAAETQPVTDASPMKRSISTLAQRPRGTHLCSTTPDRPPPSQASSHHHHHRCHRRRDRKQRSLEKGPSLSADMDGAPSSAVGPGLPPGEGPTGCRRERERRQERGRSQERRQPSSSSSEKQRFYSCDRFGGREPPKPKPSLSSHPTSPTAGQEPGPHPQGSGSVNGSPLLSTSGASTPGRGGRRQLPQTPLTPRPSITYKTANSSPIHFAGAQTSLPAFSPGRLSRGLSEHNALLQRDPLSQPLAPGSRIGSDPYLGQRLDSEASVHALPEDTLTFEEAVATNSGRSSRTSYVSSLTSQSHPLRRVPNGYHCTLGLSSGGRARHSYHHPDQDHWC
Test: disruptors of CaV2.2 binding to Mint1 – biochemical, HTRF (AID 2073)
Details: HTRF protein-protein interaction, Mint1-CaV2.2, at 20 µM, stronger effect = higher value
[1] = measured here: average of repeat tests

## Cc1cc(Br)ccc1OCCN1CCCC1
  inhibition: 1.2% (inactive)

## COc1ccc(/C=C2\SC(=S)N(CCC(=O)NCCCN3CCOCC3)C2=O)cc1
  inhibition: -10.7% (inactive)

## Cc1nn(Cc2noc(C(=O)NCCc3ccccn3)n2)c(C)c1Br
  inhibition: 7.3% (inactive)

## CCOc1cc(C2CC(=O)N3CN(C4CCCCC4)CSC3=C2C#N)ccc1O (stereo unspecified)
  inhibition: 62.4% (active)

## CN(C)CCNc1c(N)c(=O)oc2ccccc12
  inhibition: -16.1% (inactive)

## COC(=O)N/N=C/c1cc(N=Nc2ccccc2)ccc1O
  inhibition: 23.6% (inactive)

## Nc1c(Cl)ncnc1N/N=C/c1ccncc1
  inhibition: -9.8% (inactive)

## O=C1C(Cc2ccccc2)NC(=S)N1Cc1ccccc1 (stereo unspecified)
  inhibition: -4.6% (inactive)

## O=S(=O)(NCC1CCCO1)c1ccc(Oc2ccccc2)cc1 (stereo unspecified)
  inhibition: 8.9% (inactive)

## Cc1ccsc1/C=C/C1=Cc2c(sc(NC(=O)CSc3n[nH]c(N)n3)c2C#N)C(C)(C)C1
  inhibition: 20.6% (inactive)

## O=C(COc1ccccc1Cl)c1ccc[nH]1
  inhibition: 53.6% (active)

## COc1cc(/C=C(\C#N)c2nc(-c3cc4ccccc4oc3=O)cs2)ccc1O
  inhibition: 23.3% (inactive)

## Cc1ccc2nc(NC(=O)CN3CCOCC3)sc2c1
  inhibition: -0.6% (inactive)

## CCc1nn2c(=O)cc(COc3ccc(/C=C4\C(=N)N5N=C(CC(C)C)SC5=NC4=O)cc3)nc2s1
  inhibition: 24.6% (inactive)

## CCOc1ccccc1N1CSC2=C(C#N)C(c3c(OC)ccc4ccccc34)CC(=O)N2C1 (stereo unspecified)
  inhibition: 72.9% (inactive)
[1]
  inhibition: 9.7%

## OC1CNCc2cc3c(cc21)OCCO3 (stereo unspecified)
  inhibition: -5.4% (inactive)

## O=C(Cn1c(=O)sc2ccccc21)Nc1ccc(S(=O)(=O)N2CCCCC2)cc1
  inhibition: 18% (inactive)

## CC(=O)Cn1cnc2c(sc3nc(C)cc(C)c32)c1=O
  inhibition: -5.8% (inactive)

## CCc1ccc(NC(=O)Cn2nnc(C(=O)NCc3cccs3)c2N)cc1
  inhibition: 26.5% (inactive)

## O=C1/C(=C/c2cccc(Br)c2)SC(=S)N1/N=C/c1cc([N+](=O)[O-])ccc1O
  inhibition: -2.1% (inactive)

## CN1CCN(c2ccccc2NC(=O)c2cccc(OCc3ccccc3)c2)CC1
  inhibition: 19% (inactive)

## CCOc1ccc(CCNC(=O)CSc2nnnn2C)cc1OCC
  inhibition: 0% (inactive)

## O=C(Nc1ccc2c(c1)nc1n2CCN(C2CCCCC2)C1)NC1CCCCC1
  inhibition: 11.3% (inactive)

## O=C(CN1CCOCC1)Nc1cccc(S(=O)(=O)N2CCCCCC2)c1
  inhibition: -5.9% (inactive)

## CCCc1[nH]c(=O)c(C#N)c2c1COC(C)(C)C2
  inhibition: -5.3% (inactive)

## NC(=O)c1ccccc1NC(=O)CN1CCOCC1
  inhibition: -0.5% (inactive)

## O=C(Nc1cccc(NC(=O)c2sc3ccccc3c2Cl)c1)c1ccco1
  inhibition: 12.7% (inactive)

## O=c1[nH]cnc(O)c1N=Nc1ccccc1
  inhibition: -0.9% (inactive)

## Cc1ccc(NS(=O)(=O)c2ccc(OCC(=O)N3CCOCC3)cc2)cc1
  inhibition: -10.3% (inactive)

## COc1cc(OC)cc(C(=O)OCC(=O)NC(C)CCc2ccccc2)c1 (stereo unspecified)
  inhibition: 34.5% (inactive)

## O=C(NCc1ccc(F)cc1)C1CCCN1C(=O)Nc1cccc(F)c1 (stereo unspecified)
  inhibition: 8.7% (inactive)

## COc1ccc2nc3ccccc3nc2c1
  inhibition: 23.5% (inactive)

## CNc1ccc(Br)cc(C(=O)/C=C/c2cccc(Cl)c2Cl)c1=O
  inhibition: 41.9% (inactive)

## CCOC(=O)c1cc2c(=O)n3ccccc3nc2n(Cc2ccco2)c1=NC(=O)c1ccc(OC)cc1
  inhibition: 33.1% (inactive)

## COc1cc(C(=O)NS(=O)(=O)c2ccccc2C)ccc1Cc1cn(C)c2ccc(NC(=O)OC3CCCC3)cc12
  inhibition: 51.7% (active)

## COC(c1ccccc1)c1nnc(CCC(=O)NCc2ccc3ncccc3c2)o1 (stereo unspecified)
  inhibition: 50% (active)

## Cc1ccccc1NC1=C(Cl)C(=O)OC1NC(=O)c1ccccc1 (stereo unspecified)
  inhibition: -0.5% (inactive)

## C=CCN=C(NC#N)SCC(=O)NCc1ccccc1
  inhibition: 2.2% (inactive)

## CC(C)CNc1nc(Oc2ccc(=O)[nH]n2)nc(N2CCOCC2)n1
  inhibition: -12.9% (inactive)

## NNC(=O)c1oc2nc(-c3ccccc3)cc(-c3ccccc3)c2c1N
  inhibition: 18.4% (inactive)

## CC(C)NC(=O)C1(S(=O)(=O)c2ccccc2)CC=CC1
  inhibition: 4.8% (inactive)

## Cc1nc2ncccn2c1-c1csc(Nc2ccc(O)cc2)n1
  inhibition: 25% (inactive)

## CCOC(=O)c1ccc2c(c1)C1C=CCC1C(C(=O)O)N2 (stereo unspecified)
  inhibition: 31% (inactive)

## COc1cccc(-c2nn(-c3ccccc3)cc2C(=O)O)c1
  inhibition: 1.6% (inactive)

## Cc1nn(CC(=O)NCC2CCCO2)c(C)c1[N+](=O)[O-] (stereo unspecified)
  inhibition: 5.2% (inactive)

## Cc1ccc(NC(=O)CN2C(=O)S/C(=C\c3ccc(-c4cccc(C(=O)O)c4C)o3)C2=O)cc1
  inhibition: 7.6% (inactive)

## CCCCOC(=O)Nc1nnc(CC)s1
  inhibition: 3.8% (inactive)

## O=C(NCc1ccccc1)c1ccc2nc(-c3ccco3)c(-c3ccco3)nc2c1
  inhibition: 55.4% (inactive)
[1]
  inhibition: 20.4%

## Cc1ccc2c(c1)N(CCCC(=O)NCc1ccc3c(c1)OCO3)C(=O)CO2
  inhibition: 9.3% (inactive)

## Cc1ccc(C)c(N2CCN(C(=O)CCn3c(=S)[nH]c4cc5c(cc4c3=O)OCO5)CC2)c1
  inhibition: 4.3% (inactive)

## CC(NC(=O)C1CCCN(C(=O)N(C)C)C1)c1ccccc1 (stereo unspecified)
  inhibition: 0.8% (inactive)

## CCOc1ccc(/C=C/C2=Cc3c(sc(NC(=O)CSc4n[nH]c(N)n4)c3C#N)C(C)(C)C2)cc1
  inhibition: 12.8% (inactive)

## CCOC(=O)c1cc2c(=O)n3ccccc3nc2n(Cc2ccco2)c1=NC(=O)c1ccccc1OC
  inhibition: 10.2% (inactive)

## O=C(CN1C(=O)C2C3C=CC(C4CC34)C2C1=O)Oc1ccccc1 (stereo unspecified)
  inhibition: -1.6% (inactive)

## COc1ccc(NC(=O)c2c(NC(=O)CCC(=O)O)sc3c2CCCCC3)cc1
  inhibition: 63.8% (inactive)
[1]
  inhibition: 9.3%

## COc1ccc(OC)c(NC(=O)c2c(NC(=O)CCC(=O)O)sc3c2CCCCC3)c1
  inhibition: 65.1% (active)

## O=C(COc1ccc(Cl)cc1Cl)c1ccc[nH]1
  inhibition: 21.1% (inactive)

## CCCCNC(=O)[C@H](CSCc1ccccc1)N1Cc2ccccc2C1=O
  inhibition: 0.1% (inactive)

## Nn1cnnc1N/N=C\c1ccc(-c2ccccc2[N+](=O)[O-])o1
  inhibition: 62% (active)

## COc1ccc(-c2cc3c(=O)n(CC(=O)Nc4cccc(Cl)c4)ncn3n2)cc1
  inhibition: 39.6% (inactive)

## COc1ccccc1C(=O)OCC(=O)NC1CCCC1
  inhibition: 16.7% (inactive)

## CCCCCCC(=O)N(O)C1CC(=O)N(c2ccccc2)C1=O (stereo unspecified)
  inhibition: 65.6% (active)

## O=C(OCc1cc(=O)n2c(n1)sc1ccccc12)c1cccc(O)c1
  inhibition: 19.1% (inactive)

## O=C(CSc1nnc(-c2ccccc2)o1)NC1CCS(=O)(=O)C1 (stereo unspecified)
  inhibition: -2.1% (inactive)

## CCCCN(C)C(=O)c1c[nH]c2ccc(S(=O)(=O)N3CCOCC3)cc2c1=O
  inhibition: 24.6% (inactive)

## CCOC(=O)C1CCN(C(=O)CN(c2ccc3c(c2)OCCO3)S(C)(=O)=O)CC1
  inhibition: -9.6% (inactive)

## Cc1ccn2c(Nc3ccccc3C)c(-c3ccccn3)nc2c1
  inhibition: 15% (inactive)

## CCOC(=O)c1c(N2C(=O)C=CC2=O)sc(C)c1C
  inhibition: 65.5% (active)

## COc1ccc(OC)c(NC(=O)CCC(=O)N(Cc2ccc(OC)c(OC)c2)c2nccs2)c1
  inhibition: 0.5% (inactive)

## COC(=O)C1C(O)=C(C=NC2CCCCC2)C(=O)CC1(C)C (stereo unspecified)
  inhibition: 10.7% (inactive)

## COc1ccc(CCNC(=O)C2CC(c3cc(C(F)(F)F)cc(C(F)(F)F)c3)=NO2)cc1 (stereo unspecified)
  inhibition: 0.2% (inactive)

## O=C(CCC(=O)N(CC(=O)NC1CCCCC1)Cc1ccccc1)Nc1ccccn1
  inhibition: -13% (inactive)

## Cc1nn(C)c(Cl)c1CN1CCC(CO)(CC2CCCCO2)CC1 (stereo unspecified)
  inhibition: 6.5% (inactive)

## O=C(NCc1ccco1)c1cccn2c(=O)c3cc4ccccc4cc3nc12
  inhibition: 54.4% (active)

## NC1=NC(=Nc2ccc(Br)cc2)c2ccccc21
  inhibition: -1.5% (inactive)

## Cc1cc2nc3c(=O)n(CCc4ccccc4)c(=O)[nH]c3nc2cc1N
  inhibition: 36.3% (inactive)

## CCc1ccc(CN2CCC(n3nccc3NC(=O)c3ccc4c(c3)OCO4)CC2)cc1
  inhibition: 2.8% (inactive)

## O=C(Nc1ccc(NC(=O)c2sc3ccccc3c2Cl)cc1Cl)c1ccco1
  inhibition: 31.4% (inactive)

## CC(=O)c1ccc(N2CCN(C(=O)c3nn(C)c4c3CS(=O)(=O)c3ccccc3-4)CC2)cc1
  inhibition: 9% (inactive)

## COc1ccccc1CN(C)C(=O)c1cnc(C)cn1
  inhibition: 5.7% (inactive)

## O=C(N/N=C/c1cccc([N+](=O)[O-])c1)c1cc(-c2ccc3c(c2)OCO3)n[nH]1
  inhibition: 3.3% (inactive)

## CCOc1ccc(C(CCc2ccccc2)NC(=O)c2ccccc2F)cc1OCC (stereo unspecified)
  inhibition: 5.7% (inactive)

## O=C(O)C1CCC(N2C(=O)C3CCCCC3C2=O)CC1 (stereo unspecified)
  inhibition: -2.9% (inactive)

## COc1ccc(-c2nn(-c3ccccc3)cc2/C=C(\C#N)C(N)=O)cc1[N+](=O)[O-]
  inhibition: 43.3% (inactive)

## CCn1c(C)c(CS(=O)(=O)c2ccccc2)[nH]c1=O
  inhibition: 73.9% (active)

## Cc1ccc(OCC(=O)N/N=C/C=C/c2ccco2)cc1C
  inhibition: 55.3% (active)

## O=C1CSC(c2ccccc2)N1c1nnc(C23CC4CC(CC(C4)C2)C3)s1 (stereo unspecified)
  inhibition: 1.5% (inactive)

## CCOC(=O)c1c(-c2ccccc2)oc2ccc(OC(C)=O)cc12
  inhibition: 7.9% (inactive)

## Cc1ccccc1C(=O)NC(C(N)=O)P(=O)(OC(C)C)OC(C)C (stereo unspecified)
  inhibition: -2.5% (inactive)

## OCCN(CCO)c1ncnc2c1sc1nc(N3CCOCC3)c3c(c12)CCCC3
  inhibition: 16.9% (inactive)

## CC(=O)Oc1ccc2c(=O)c(/C=N/c3cc(=O)[nH]c(=S)[nH]3)coc2c1
  inhibition: 23.2% (inactive)

## CN(C)c1nc(=NCc2ccco2)ss1
  inhibition: 67.8% (active)

## CCOC(=O)C1CCCN(C(=O)CC(C)c2ccccc2)C1 (stereo unspecified)
  inhibition: -3.1% (inactive)

## CC(=O)c1cccc(Nc2nc(-c3ccccc3)cs2)c1
  inhibition: 0.5% (inactive)

## O=C(OCn1ncc(Cl)c(Cl)c1=O)c1ccc(F)cc1
  inhibition: -3% (inactive)

## O=C(/C=C/Nc1ccccc1)c1ccccc1
  inhibition: -0.7% (inactive)

## Cc1c(NC(=O)CN2CCN(c3ccc([N+](=O)[O-])cc3)CC2)c(=O)n(-c2ccccc2)n1C
  inhibition: 1.5% (inactive)

## CSc1nc(N(CCO)CCO)c2sc3nc(-c4ccco4)c4c(c3c2n1)CCC4
  inhibition: 72.4% (active)

## O=C(N/N=C/c1ccc([N+](=O)[O-])o1)c1cc(-c2ccc(-c3ccccc3)cc2)nc2ccccc12
  inhibition: 59.1% (active)

## CN1CCN(c2ccccc2NC(=O)c2ccc3c(c2)OCCO3)CC1
  inhibition: 8.9% (inactive)

## O=C(Nc1ccc2oc(-c3ccccc3Cl)nc2c1)c1ncn[nH]1
  inhibition: 28.3% (inactive)

## Cc1ccc(/C=C/c2nc3ccccc3[nH]2)o1
  inhibition: 44.8% (inactive)

## O=C(O)c1ccc(/C=C/c2nc3sc4c(c3c(=O)[nH]2)CCC4)cc1
  inhibition: 40.5% (inactive)
